Results published in PubChem BioAssay (NCATS).
Records with an inconclusive call do not appear. Calls of active or inactive are those of the source. Calls follow the shape of the dose curve; as a rule, active = well fitted curve in the direction sought with a large enough effect; inconclusive = small, poorly fitted or top-dose-only effect, or another doubt; inactive = no such curve, though single readings can be large; an effect the other way counts as inactive or inconclusive.

Legend:
Furin (Homo sapiens) = Furin (Homo sapiens) (UniProt P09958); assay: Furin counterscreen qHTS for Zika virus inhibitors (AID 1347149); also: nearly all actives have a fitted effect of over 70% in size; also: potency is read from the fitted curve at half-maximal effect;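 as to activity change, negative = inhibition: purified recombinant full-length human furin enzyme at 5 nM; fluorescence gain from furin cutting a BOC-RVRR-AMC peptide substrate over 15 min; top concentration of the series differs between compounds; plate controls were no-inhibitor control for no effect and no-enzyme control for full effect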
Sequence of Furin (Homo sapiens) (P09958 whole entry, looked up): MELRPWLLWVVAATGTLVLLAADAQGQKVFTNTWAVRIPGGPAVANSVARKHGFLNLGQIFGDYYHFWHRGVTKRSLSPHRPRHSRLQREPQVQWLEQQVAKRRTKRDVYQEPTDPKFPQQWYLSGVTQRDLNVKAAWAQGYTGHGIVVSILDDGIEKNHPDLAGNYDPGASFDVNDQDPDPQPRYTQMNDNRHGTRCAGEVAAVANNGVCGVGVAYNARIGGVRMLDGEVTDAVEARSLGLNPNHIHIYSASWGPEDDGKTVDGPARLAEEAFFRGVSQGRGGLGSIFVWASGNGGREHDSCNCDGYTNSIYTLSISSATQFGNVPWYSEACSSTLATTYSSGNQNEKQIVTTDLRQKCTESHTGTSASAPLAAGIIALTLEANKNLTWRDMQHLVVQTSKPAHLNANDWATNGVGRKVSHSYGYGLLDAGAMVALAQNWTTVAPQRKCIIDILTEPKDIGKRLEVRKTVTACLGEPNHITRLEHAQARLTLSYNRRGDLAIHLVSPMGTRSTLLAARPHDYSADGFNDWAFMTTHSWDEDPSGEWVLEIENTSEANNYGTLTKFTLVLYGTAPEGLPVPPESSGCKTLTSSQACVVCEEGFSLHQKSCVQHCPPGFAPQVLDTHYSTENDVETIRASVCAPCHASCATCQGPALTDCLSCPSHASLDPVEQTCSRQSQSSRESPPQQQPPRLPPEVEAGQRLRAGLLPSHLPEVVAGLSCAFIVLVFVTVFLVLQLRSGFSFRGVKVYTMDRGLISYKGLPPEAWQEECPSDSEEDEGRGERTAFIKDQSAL
How it was run: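 Counterscreen measures cleavage of 2 microM BOC-RVRR-AMC, below its ~15 microM Km, by 5 nM full-length human furin at pH 7.0 after a 15-min compound preincubation. Inhibition derives from the 15-min fluorescence increase at 37C.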

[1] = Confirmatory screen GU Rhodamine qHTS for Zika virus inhibitors qHTS (AID 1347157); also: nearly all actives have a fitted effect of over 70% in size; also: potency is read from the fitted curve at half-maximal effect;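 as to activity change, negative = inhibition: plate controls were no-inhibitor wells for no effect and no-enzyme wells for full effect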
How it was run: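 Unlinked NS2B/NS3, 25 nM; Rhod110 peptide, 1.5 microM; compounds, up to 114 microM. Reaction run 15 min at RT in 10 mM Tris-HCl pH 8.0, 0.01% Tween 20; kinetic fluorescence change fitted with a 4-parameter Hill model.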

[2] = ZIKV-mCherry secondary qHTS for Zika virus inhibitors (AID 1347158); also: potency is read from the fitted curve at half-maximal effect; as to activity change, negative = inhibition: top concentration of the series differs between compounds
How it was run: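 Compounds were tested in Vero monkey kidney cells infected with recombinant mCherry-expressing Zika virus at MOI 1 for 48-72 h at 37 °C. Fixed cells were nuclear-stained and imaged, and infection rate was taken as the fraction of mCherry-positive cells.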

[3] = Confirmatory screen NINDS Rhodamine qHTS for Zika virus inhibitors (AID 1347161); also: nearly all actives have a fitted effect of over 60% in size; also: potency is read from the fitted curve at half-maximal effect;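 as to activity change, negative = inhibition: purified Zika NS2B-NS3 protease with linked NS2B cofactor domain and Rhodamine110 peptide substrate; series mostly up to about 110 µM; plate controls were no-inhibitor control for no effect and no-enzyme control for full effect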
How it was run: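 Single-chain NS2B-NS3 protease, 25 nM, pH 8.0; compounds preincubated 15 min. Activity: Rhodamine110 release from 1.5 microM substrate over 15 min, room temperature, data fitted to 4-parameter Hill.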

[4] = tested on: Zika virus NS2B-NS3 protease (linked); assay: 384 well plate NINDS AMC confirmatory qHTS for Zika virus inhibitors (AID 1347163); also: nearly all actives have a fitted effect of over 50% in size; also: potency is read from the fitted curve at half-maximal effect;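 as to activity change, negative = inhibition: fluorescence of AMC released from Ac-VKTGKR-AMC peptide cleaved by the protease; top concentration of the series differs between compounds; 0% = no-inhibitor control and -100% = no-enzyme control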
How it was run: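 Fluorescence at 355/460 nm was read after 25 minutes of cleavage of 30 microM Ac-VKTGKR-AMC at room temperature, in the dark. Before substrate addition, compounds (up to 1 mM final) sat ~15 minutes with 5, 30 or 60 nM linked protease. Signals were normalized to no-enzyme and no-inhibitor wells.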

[5] = tested on: Zika virus NS2B-NS3 protease (linked construct); assay: 384 well plate NINDS Rhodamine confirmatory qHTS for Zika virus inhibitors (AID 1347164); also: potency is read from the fitted curve at half-maximal effect; nearly all actives have a fitted effect of over 65% in size
How it was run: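 Cleavage of Ac-LKRR-Rhodamine 110 (10 microM final) by linked protease (final 5, 30 or 60 nM) was followed as fluorescence at 485/538 nm after 25 min, room temperature, dark. Compounds preincubated ~15 min.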

[6] = Tertiary RLuc qRT-PCR qHTS assay for Zika virus inhibitors (AID 1347169); also: top concentration of the series differs between compounds; % is scaled to controls: 0 for no effect and ±100 for the full control effect; nearly all actives have a fitted effect of over 55% in size
How it was run: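 Inhibition of ZIKV-RLuc replication in Vero cells, read as Renilla luminescence 1-1.5 hrs after live-cell substrate addition, following 48-72 hrs infection at MOI 1-2 in presence of compound.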

[7] = biological target: Rap guanine nucleotide exchange factor 3 (Homo sapiens) (UniProt O95398); assay: Confirmatory qHTS for antagonist of cAMP-regulated guanine nucleotide exchange factor 3 (EPAC1) (AID 1645880); also: potency is read from the fitted curve at half-maximal effect; nearly all actives have a fitted effect of over 55% in size
Sequence of Rap guanine nucleotide exchange factor 3 (Homo sapiens) (O95398 whole entry, looked up): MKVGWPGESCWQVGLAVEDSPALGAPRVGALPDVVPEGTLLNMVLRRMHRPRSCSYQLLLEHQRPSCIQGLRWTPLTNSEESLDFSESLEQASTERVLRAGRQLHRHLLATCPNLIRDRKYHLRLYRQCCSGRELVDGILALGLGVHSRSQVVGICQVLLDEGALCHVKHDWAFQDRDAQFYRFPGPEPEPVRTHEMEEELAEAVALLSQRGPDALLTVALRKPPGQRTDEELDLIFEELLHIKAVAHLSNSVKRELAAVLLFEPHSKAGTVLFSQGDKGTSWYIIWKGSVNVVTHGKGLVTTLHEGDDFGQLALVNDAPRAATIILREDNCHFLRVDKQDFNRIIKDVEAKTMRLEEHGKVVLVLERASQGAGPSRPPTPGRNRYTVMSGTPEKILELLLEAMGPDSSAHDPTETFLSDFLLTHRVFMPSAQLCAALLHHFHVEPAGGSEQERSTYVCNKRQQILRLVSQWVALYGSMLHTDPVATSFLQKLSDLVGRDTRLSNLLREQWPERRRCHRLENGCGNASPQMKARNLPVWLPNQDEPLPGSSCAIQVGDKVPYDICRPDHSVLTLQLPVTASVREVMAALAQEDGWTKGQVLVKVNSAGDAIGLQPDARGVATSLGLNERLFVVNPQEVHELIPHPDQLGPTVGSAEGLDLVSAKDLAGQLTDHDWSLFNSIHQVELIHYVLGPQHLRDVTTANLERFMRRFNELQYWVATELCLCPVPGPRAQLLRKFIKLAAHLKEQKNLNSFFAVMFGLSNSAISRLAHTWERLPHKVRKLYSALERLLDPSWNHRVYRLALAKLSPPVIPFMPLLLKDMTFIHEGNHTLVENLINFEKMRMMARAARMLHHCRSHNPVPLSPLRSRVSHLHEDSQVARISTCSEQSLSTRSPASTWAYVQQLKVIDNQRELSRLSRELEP
How it was run: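 Released BODIPY-GDP fluoresces less than Rap1-bound BODIPY-GDP; the signal is followed at 480/540 nm at 5-min intervals over 30 min, after 5 min at room temperature. Reactions contain 100 nM EPAC1, 250 nM RAP1B-BODIPY-GDP and 50 uM GDP; results are normalized to ATA and DMSO.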

[8] = biological target: Rap guanine nucleotide exchange factor 3 (Homo sapiens) (UniProt O95398); assay: Confirmatory qHTS for agonist of cAMP-regulated guanine nucleotide exchange factor 3 (EPAC1) (AID 1645881);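 also: EPAC1 catalysed release of BODIPY-GDP from Rap1B seen as fluorescence loss; 100% = effect of cAMP agonist control; nearly all actives have a fitted effect of over 75% in size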
[9] = biological target: Rap guanine nucleotide exchange factor 4 (Homo sapiens) (UniProt Q8WZA2); assay: Confirmatory qHTS for agonist of cAMP-regulated guanine nucleotide exchange factor 4 (EPAC2) (AID 1645884);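 also: nucleotide exchange releases bodipy-GDP from Rap1 and this lowers its fluorescence; % is scaled to controls: 0 for no effect and ±100 for the full control effect; nearly all actives have a fitted effect of over 65% in size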
Sequence of Rap guanine nucleotide exchange factor 4 (Homo sapiens) (Q8WZA2 whole entry, looked up): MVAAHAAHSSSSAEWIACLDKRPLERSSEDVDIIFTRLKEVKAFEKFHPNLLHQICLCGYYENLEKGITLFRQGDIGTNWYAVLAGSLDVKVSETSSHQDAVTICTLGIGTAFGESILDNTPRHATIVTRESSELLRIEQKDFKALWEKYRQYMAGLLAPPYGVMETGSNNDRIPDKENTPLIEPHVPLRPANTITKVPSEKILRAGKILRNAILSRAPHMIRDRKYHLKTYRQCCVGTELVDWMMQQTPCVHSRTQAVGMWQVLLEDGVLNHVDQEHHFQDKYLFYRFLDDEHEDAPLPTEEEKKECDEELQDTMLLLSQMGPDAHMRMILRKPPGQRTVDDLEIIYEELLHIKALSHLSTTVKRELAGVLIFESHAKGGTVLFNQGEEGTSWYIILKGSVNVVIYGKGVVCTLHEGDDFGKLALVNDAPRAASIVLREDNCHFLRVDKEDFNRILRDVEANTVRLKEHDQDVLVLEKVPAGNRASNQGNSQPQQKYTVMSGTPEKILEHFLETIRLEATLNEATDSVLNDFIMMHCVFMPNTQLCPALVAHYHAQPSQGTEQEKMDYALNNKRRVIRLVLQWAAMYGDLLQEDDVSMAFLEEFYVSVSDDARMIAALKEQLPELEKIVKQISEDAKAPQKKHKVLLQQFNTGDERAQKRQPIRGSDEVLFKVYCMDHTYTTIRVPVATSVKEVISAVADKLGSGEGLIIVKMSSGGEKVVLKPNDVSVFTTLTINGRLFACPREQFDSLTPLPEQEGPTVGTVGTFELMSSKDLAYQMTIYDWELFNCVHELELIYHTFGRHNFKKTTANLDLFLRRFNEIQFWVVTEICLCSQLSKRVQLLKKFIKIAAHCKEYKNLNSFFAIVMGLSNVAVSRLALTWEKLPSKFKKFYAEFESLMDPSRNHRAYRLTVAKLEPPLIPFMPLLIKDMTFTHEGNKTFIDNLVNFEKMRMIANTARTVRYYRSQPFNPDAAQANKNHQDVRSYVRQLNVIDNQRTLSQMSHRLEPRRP

[10] = biological target: Rap guanine nucleotide exchange factor 4 (Homo sapiens) (UniProt Q8WZA2); assay: Confirmatory qHTS for antagonist of cAMP-regulated guanine nucleotide exchange factor 4 (EPAC2) (AID 1645885); also: % is scaled to controls: 0 for no effect and ±100 for the full control effect; nearly all actives have a fitted effect of over 25% in size
[11] = biological target: Rap guanine nucleotide exchange factor 3 (Homo sapiens) (UniProt O95398); assay: Counterscreen qHTS for antagonist of cAMP-regulated guanine nucleotide exchange factor 3 (EPAC1) (AID 1645888); also: % of control where 0% means no effect
How it was run: (§1)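 Measured: fluorescence of BODIPY-GDP bound to Rap1B, which falls as exchange proceeds. Conditions include 50 uM competing GDP, 5 and 30 min reads, and a later cAMP challenge for antagonist detection.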

[12] = biological target: Rap guanine nucleotide exchange factor 3 (Homo sapiens) (UniProt O95398); assay: Counterscreen qHTS for agonist of cAMP-regulated guanine nucleotide exchange factor 3 (EPAC1) (AID 1645889); also: % of control where 0% means no effect; nearly all actives have a fitted effect of over 40% in size
How it was run: as §1

[13] = biological target: Calcium and integrin-binding protein 1 (Homo sapiens) (UniProt Q99828); assay: Primary qHTS for Identification of Calcium Integrin Binding Protein 1 (CIB1) Competitor (AID 1508620);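 also: GST tagged CIB1 binding a fluorescein labelled alphaIIb integrin peptide tracer; top concentration of the series differs between compounds; % is scaled to controls: 0 for no effect and ±100 for the full control effect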
Sequence of Calcium and integrin-binding protein 1 (Homo sapiens) (Q99828 whole entry, looked up): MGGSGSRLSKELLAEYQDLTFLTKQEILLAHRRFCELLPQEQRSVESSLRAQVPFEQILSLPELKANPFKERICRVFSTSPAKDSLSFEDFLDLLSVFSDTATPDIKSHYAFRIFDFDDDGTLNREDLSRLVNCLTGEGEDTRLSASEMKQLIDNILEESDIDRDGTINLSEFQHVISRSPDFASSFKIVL
How it was run: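 Fluorescence polarization competition: CIB1-GST (1 uM final) preincubated with compound 15 min at room temperature, then FITC-labeled alphaIIb peptide (100 nM final) added for another 15 min. Polarization read at Ex 480/Em 540.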

[14] = Confirmation and Secondary Assay for Modulators of Hemoglobin Beta Chain Splicing at IVS2 654 locus (AID 910);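 also: per-well total GFP intensity by laser scanning cytometry after 2-day treatment; % of control where 0% means no effect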
How it was run: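 HeLa cells stably carrying EGFP interrupted by mutant beta-globin IVS2-654 intron (CMV-driven) were treated with compound for 2 days at 37C; corrected splicing was scored as total peak GFP intensity per well (488 nm excitation, 500-520 nm emission).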

[15] = Confirmation and Secondary Assay for Modulators of Hemoglobin Beta Chain Splicing at IVS2 705 locus (AID 930);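 also: HeLa cells stably expressing the EGFP-705 splicing reporter; GFP fluorescence per well restored by corrected splicing of the IVS2-705 intron in EGFP; series mostly up to about 46 µM; % of control where 0% means no effect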
How it was run: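 Stable HeLa line with EGFP disrupted by mutant beta-globin intron 2 (705). Overnight attachment, then 2 days of compound at 37C, 5% CO2. Signal: peak GFP intensity summed over objects 5-250 µm.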

[16] = biological target: Glutathione peroxidase 1 (Homo sapiens) (UniProt P07203); assay: Primary qHTS Assay for Inhibitors of Recombinant Selenoprotein Glutathione Peroxidase 1 (GPX1) (AID 1845191); also: nearly all actives have a fitted effect of over 65% in size
Sequence of Glutathione peroxidase 1 (Homo sapiens) (P07203 whole entry, looked up): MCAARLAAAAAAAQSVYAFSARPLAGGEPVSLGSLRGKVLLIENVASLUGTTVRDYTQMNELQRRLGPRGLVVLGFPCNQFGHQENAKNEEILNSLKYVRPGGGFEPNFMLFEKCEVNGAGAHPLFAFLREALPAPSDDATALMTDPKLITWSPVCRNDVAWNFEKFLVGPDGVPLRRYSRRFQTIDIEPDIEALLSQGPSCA
How it was run: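 GPX1 10 nM, GR 100 nM, GSH 1 mM, NADPH 0.5 mM, CHP 0.5 mM (final). 30-min cpd preincubation, RT. Ex340/Em450 read t=0, t=15 min.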

O=C(O)c1c(-c2ccccc2)oc2ccc(OCc3ccc(Cl)c(Cl)c3)cc12
inactive: Potency [4] | Potency [6] | outcome [8] | outcome [9] | activity change, negative = inhibition [10] 10.2% [at 12.7 µM] | outcome [11] | Potency [12]
active: Potency (Furin (Homo sapiens)) 66.3 µM | Potency [1] 17.8 µM | Potency [2] 8.91 µM | Potency [3] 3.98 µM | Potency [5] 17.8 µM | Potency [7] 75.7 µM

COC(=O)C1=C(c2ccccc2)c2ccccc2S(=O)(=O)N1CC(=O)Nc1ccccc1C(F)(F)F
inactive: Potency (Furin (Homo sapiens)) | Potency [1]

O=C(O)c1ccc2c(ccc3nn(-c4ccc(/C=C/c5ccc(-n6nc7ccc8cc(C(=O)O)ccc8c7n6)cc5[S+](=O)([O-])[O-])c([S+](=O)([O-])[O-])c4)nc32)c1
active: Potency [1] 2.82 µM | Potency [2] 4.47 µM | Potency [3] 6.31 µM | Potency [5] 12.6 µM
inactive: Potency (Furin (Homo sapiens)) | Potency [4] | Potency [6]

COc1cc(C2Nc3ccccc3-c3nnc(SCc4ccc(Cl)cc4)nc3O2)ccc1OCC(=O)O (stereo unspecified)
active: Potency [1] 28.2 µM | Potency [4] 282 µM | Potency [5] 79.4 µM
inactive: Potency (Furin (Homo sapiens)) | Potency [2] | Potency [6]

CC(NC(=O)C1CCN(S(=O)(=O)c2ccc3nc4c(c(C(=O)O)c3c2)CCCC4)CC1)c1ccccc1 (stereo unspecified)
inactive: Potency (Furin (Homo sapiens)) | Potency [1] | Potency [3] | Potency [6]

Cc1csc2nc(COC(=O)c3ccccc3NC(=O)c3ccc(C(C)(C)C)cc3)cc(=O)n12
inactive: Potency [1] | Potency [3] | Potency [6]
active: Potency (Furin (Homo sapiens)) 37.3 µM

O=C(OCC#CCSc1nnc(-c2cccc3ccccc23)o1)c1sc(Cl)c(Cl)c1Cl
active: Potency (Furin (Homo sapiens)) 14.8 µM
inactive: Potency [1] | Potency [3] | Potency [6] | outcome [13]

O=C(OCC#CCSc1nnc(-c2cccc3ccccc23)o1)c1cc(F)c(F)c(F)c1
active: Potency (Furin (Homo sapiens)) 46.9 µM
inactive: Potency [1] | Potency [3] | Potency [6] | outcome [13]

O=C(Nc1ccccc1C(=O)OCc1cc(=O)n2nc(C3CC3)sc2n1)c1ccc(Cl)cc1
inactive: Potency [1] | Potency [3] | Potency [6]
active: Potency (Furin (Homo sapiens)) 41.8 µM

O=C(OCC#CCSc1nnc(-c2cccc3ccccc23)o1)c1sc2ccccc2c1Cl
active: Potency (Furin (Homo sapiens)) 46.9 µM
inactive: Potency [1] | Potency [3] | Potency [6] | outcome [13]

NC(Cc1cc(I)c(Oc2cc(I)c(O)c(I)c2)c(I)c1)C(=O)O (stereo unspecified)
active: Potency [1] 31.6 µM | Potency [3] 22.4 µM
inactive: outcome [14] | outcome [15] | Potency (Furin (Homo sapiens)) | Potency [6] | Potency [16]

CC(C)c1nn2c(=O)cc(COC(=O)c3cccc(NC(=O)c4ccccc4F)c3)nc2s1
inactive: Potency (Furin (Homo sapiens)) | Potency [1] | Potency [3] | Potency [6]

O=C(Nc1ccc(-c2nc3ccccc3s2)c(O)c1)c1ccc(Br)cc1
inactive: Potency (Furin (Homo sapiens)) | Potency [1] | Potency [3] | Potency [6]

O=C(OCC#CCSc1nnc(-c2cccc3ccccc23)o1)c1ccc(OC(F)(F)F)cc1
inactive: Potency [1] | Potency [3] | Potency [6] | outcome [13]
active: Potency (Furin (Homo sapiens)) 46.9 µM

CC(C)c1nn2c(=O)cc(COC(=O)c3ccc(NC(=O)c4cccs4)cc3)nc2s1
inactive: Potency (Furin (Homo sapiens)) | Potency [1] | Potency [3] | Potency [6]

O=C(CNC(=O)c1ccccc1)OC(C(=O)Nc1cc(C(F)(F)F)ccc1Cl)c1ccccc1 (stereo unspecified)
inactive: Potency (Furin (Homo sapiens)) | Potency [1] | Potency [3] | Potency [6]

O=C(CNC(=O)c1ccc(Cl)cc1)OCc1cc(=O)n2nc(C3CCCCC3)sc2n1
inactive: Potency (Furin (Homo sapiens)) | Potency [1] | Potency [3] | Potency [6]

O=C(Nc1ccc(C(=O)OCc2cc(=O)n3c4c(sc3n2)CCCC4)cc1)c1ccccc1
active: Potency (Furin (Homo sapiens)) 41.8 µM
inactive: Potency [1] | Potency [3] | Potency [6]

CCOC(=O)c1c(-c2ccc(C)cc2)csc1NC(=O)c1cc(-c2ccc(Cl)cc2)on1
inactive: Potency (Furin (Homo sapiens)) | Potency [1] | Potency [3] | Potency [6]

CC(C)(C)c1ccc(S(=O)(=O)Nc2ccc(O)c(Sc3nc4ccccc4s3)c2)cc1
active: Potency [1] 35.5 µM | Potency [3] 28.2 µM | Potency [5] 100 µM
inactive: Potency (Furin (Homo sapiens))

Cc1cc(NC(=O)c2ccc(Cl)c(Cl)c2)ccc1-c1cc2ccccc2oc1=O
active: Potency (Furin (Homo sapiens)) 66.3 µM | Potency [1] 44.7 µM | Potency [3] 31.6 µM
inactive: Potency [4] | Potency [6]

O=C(/C=C/c1ccc(C(F)(F)F)cc1)OC(C(=O)NC1CC1)c1ccccc1 (stereo unspecified)
inactive: Potency (Furin (Homo sapiens)) | Potency [1] | Potency [3] | Potency [6]

CC(C)OC(=O)c1ccc(NC(=O)CSc2nc(-c3cccs3)cc(C(F)(F)F)n2)cc1
inactive: Potency [1] | Potency [3] | Potency [6]
active: Potency (Furin (Homo sapiens)) 52.7 µM

O=S(=O)(Nc1ccc(O)c(NS(=O)(=O)c2ccccc2)c1)c1ccccc1
inactive: Potency (Furin (Homo sapiens)) | Potency [1] | Potency [3] | Potency [6] | outcome [13]

O=c1oc2ccc3ccccc3c2cc1-c1nnc(Nc2ccc(Cl)cc2Cl)s1
inactive: Potency (Furin (Homo sapiens)) | Potency [1] | Potency [3] | Potency [6]
